# Assay results from the supplement of paper PMC7156485.
# ± gives the standard deviation of the averaged measurements.
# Test system: HCC1569
# Assay: cell number relative to DMSO (% of DMSO); higher = more cells (less growth inhibition / toxicity)
# Conditions: concentration: 10 µM; 24 h
# In short: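 Cells were seeded at 800 per well in 384-well plates with RPMI containing 10% FBS; both HCC1569 and TDF lines were used. Compounds were added at 10 µM for 24 h at 37 °C, in triplicate, before fixation in 3.7% formaldehyde and staining with a rabbit anti-H1.0 antibody, an AlexaFluor 647 secondary and DAPI. H1.0 nuclear intensity or cell number is reported as percent of the plate control using the median of replicates, and HCC1569 values were smoothed for positional effects.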
# 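Also: TDF denotes transformed human dermal fibroblasts of mesenchymal origin.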
row,SMILES,cell number
1,O=C(C=Cc1ccc(O)cc1)c1ccc(O)cc1O [Isoliquiritigenin],96.3
2,N[C@H](CO)C(=O)O [D-Serine],104
3,COC(=O)c1c(C)[nH]c(C)c1C(=O)c1ccccc1Cc1ccccc1,102
4,CC1=C(C(=O)O)N2C(=O)C(NC(=O)C(N)c3ccccc3)C2SC1 (configuration not stated) [Cephalexin hydrate],104
5,CCCCCCCCC=CCCCCCCCCC(=O)O [10(Z)-Nonadecenoic acid],102
6,Cn1c(-c2ccc3c(c2)OCO3)cc(=O)c2ccccc21 [Graveoline],103
7,Cn1c(=O)c2c(nc(C=Cc3cccc(Cl)c3)n2C)n(C)c1=O [8-(3-Chlorostyryl)caffeine],106
8,CCC(C)n1ncn(-c2ccc(N3CCN(c4ccc(OCC5COC(Cn6cncn6)(c6ccc(Cl)cc6Cl)O5)cc4)CC3)cc2)c1=O (configuration not stated) [Itraconazole],79.5
9,Nc1ccc(S(=O)(=O)Nc2ccnn2-c2ccccc2)cc1 [Sulfaphenazole],107
10,O=C([O-])Cc1ccccc1Nc1c(Cl)cccc1Cl.[Na+] [Diclofenac sodium],109
11,CC1COC2=C1C(=O)C(=O)c1c2ccc2c1CCCC2(C)C (configuration not stated) [Cryptotanshinone],96.6
12,CCCCCCCCCCCCCCCC(=O)NCC(COP(=O)([O-])OCC[N+](C)(C)C)OCC (racemic) [rac-2-Ethoxy-3-hexadecanamido-1-propylphosphocholine],96.1
13,Cl.Cl.O=S(=O)(c1cccc2cnccc12)N1CCCNCC1,107
14,CCCCc1ncc(C=C(Cc2cccs2)C(=O)O)n1Cc1ccc(C(=O)O)cc1.CS(=O)(=O)O [Eprosartan mesylate],97.1
15,"CN(Cc1cnc2nc(N)nc(N)c2n1)c1ccc(C(=O)NC(CCC(=O)O)C(=O)O)cc1 (single isomer, unassigned; (-)) [(-)Amethopterin]",96.4
16,COc1cc(C=CC(=O)CC(=O)C=Cc2ccc(O)c(OC)c2)ccc1O [Curcumin],71.3

row,SMILES,cell number
1,CN1CCc2cccc3c2C1Cc1ccc(O)c(O)c1-3.Cl (configuration not stated) [Apomorphine hydrochloride hemihydrate],89.9
2,Nc1nc(Nc2ccccc2)nc2c1ncn2C1OC(CO)C(O)C1O (configuration not stated) [2-Phenylaminoadenosine],101
3,O=C(O)C1=CC(=C(c2ccc(O)c(C(=O)O)c2)c2ccc(O)c(C(=O)O)c2)C=CC1=O [Aurintricarboxylic acid],102
4,O=C(O)CCCC=CCC1C(O)CC(O)C1C=CC(O)COc1cccc(C(F)(F)F)c1 (configuration not stated) [Fluprostenol],100
5,CCOC(=O)C=C(C)C=CC=C(C)C=Cc1c(C)cc(OC)c(C)c1C [Etretinate],104
6,Cl.O=C1CC2(CCCC2)CC(=O)N1CCCCN1CCN(c2ncccn2)CC1 [Buspirone hydrochloride],97.6
7,CN(C)CCCn1cc(C2=C(c3c[nH]c4ccccc34)C(=O)NC2=O)c2ccccc21,86.2
8,CC1=C(C)C(=O)C(C(CCCCCC(=O)O)c2ccccc2)=C(C)C1=O (configuration not stated) [Seratrodast],107
9,"Nc1nc2ccc(Cl)cc2n2c(-c3ccccc3)nnc12 [8-chloro-1-phenyl[1,2,4]triazolo[4,3-a]quinoxalin-4-ylamine]",104
10,COC1C(OC(=O)C=CC=CC=CC=CC(=O)O)CCC2(CO2)C1C1(C)OC1CC=C(C)C (configuration not stated) [Fumagillin],104 ± 1.1
11,CN(C)CCC=C1c2ccccc2CCc2ccccc21.Cl [Amitriptyline.HCl],105
12,O=C(Cc1ccc(Cl)c(Cl)c1)OCCN1CCCC1.O=C(O)C(=O)O [AC 915 oxalate],101
13,O=C1NC(C(=O)O)CS1 (configuration not stated) [Procysteine],101
14,O=C([O-])c1cc2cc(Cc3cccnc3)ccc2o1.[Na+] [Furegrelate sodium],102
15,CCCCOC(=O)NC(=O)C1c2ccccc2Oc2ccccc21 [butyl 9H-xanthen-9-ylcarbonylcarbamate],102
16,"CCCCc1c(-c2ccc(OC)cc2)[nH]c2nccnc12 [Aloisine, RP106]",94.7
